Experimental data from publication PMC7862700, “An all-to-all approach to the identification of sequence-specific readers for epigenetic DNA modifications on cytosine”.

What was measured:
Assay in all cases: DAPPL (digital affinity profiling via proximity ligation, sequencing); 10 mM Tris-HCl pH 7.5, 50 mM NaCl, 1 mM DTT, 4% glycerol, room temperature, 30 min; GST-TFs on glutathione beads, 16-mer random dsDNA library, 0.1% formaldehyde crosslink after washing; high values mean tight binding
FEV = target: T1, FEV (Homo sapiens, UniProt Q99581 1-238); conditions: protein: recombinant; tags: N-terminal GST; dsDNA, one strand shown
T1 sequence: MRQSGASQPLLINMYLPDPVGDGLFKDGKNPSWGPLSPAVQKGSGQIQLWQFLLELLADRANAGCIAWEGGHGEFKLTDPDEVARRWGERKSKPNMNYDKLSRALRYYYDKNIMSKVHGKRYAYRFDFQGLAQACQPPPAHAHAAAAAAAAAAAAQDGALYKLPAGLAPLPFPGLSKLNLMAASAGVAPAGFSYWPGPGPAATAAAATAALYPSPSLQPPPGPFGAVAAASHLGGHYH
How it was run: (§1)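 GST fusions of human transcription factors were expressed in yeast and captured with glutathione beads. Once given DNA barcodes and pooled alongside a tag-only sample, they were incubated for 30 min at room temperature with 200 nmole of a random double-stranded 16-mer DNA library in Tris/NaCl/DTT/glycerol buffer, then washed, crosslinked (0.1% formaldehyde), proximity-ligated, PCR-amplified and sequenced on an Illumina NextSeq500. The binding signal of each hexamer is its read frequency for a factor divided by its frequency for the tag-only sample.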

ETV5 = ETV5 (Homo sapiens, UniProt P41161 1-510); conditions: protein: recombinant; tags: N-terminal GST; dsDNA, one strand shown
Chain of ETV5 (P41161 whole entry): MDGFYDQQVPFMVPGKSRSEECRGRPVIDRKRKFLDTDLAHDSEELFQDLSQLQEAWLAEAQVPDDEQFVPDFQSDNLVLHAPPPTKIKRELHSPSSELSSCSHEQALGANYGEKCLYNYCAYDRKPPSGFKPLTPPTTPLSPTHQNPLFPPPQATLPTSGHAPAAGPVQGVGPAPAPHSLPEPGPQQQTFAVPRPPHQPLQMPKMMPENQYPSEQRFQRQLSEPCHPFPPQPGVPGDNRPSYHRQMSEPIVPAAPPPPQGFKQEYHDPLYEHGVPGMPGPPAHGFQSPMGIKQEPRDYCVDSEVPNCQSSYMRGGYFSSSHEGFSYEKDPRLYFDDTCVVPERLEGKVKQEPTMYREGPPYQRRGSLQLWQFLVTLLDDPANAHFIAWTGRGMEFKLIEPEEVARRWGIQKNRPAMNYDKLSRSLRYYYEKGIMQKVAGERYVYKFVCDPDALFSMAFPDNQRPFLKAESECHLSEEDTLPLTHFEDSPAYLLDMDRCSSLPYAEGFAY
How it was run: as §1

HSF1 = HSF1 (Homo sapiens, UniProt Q00613 1-529); conditions: protein: recombinant; tags: N-terminal GST; chain copies: 3; dsDNA, one strand shown
Chain of HSF1 (Q00613 whole entry): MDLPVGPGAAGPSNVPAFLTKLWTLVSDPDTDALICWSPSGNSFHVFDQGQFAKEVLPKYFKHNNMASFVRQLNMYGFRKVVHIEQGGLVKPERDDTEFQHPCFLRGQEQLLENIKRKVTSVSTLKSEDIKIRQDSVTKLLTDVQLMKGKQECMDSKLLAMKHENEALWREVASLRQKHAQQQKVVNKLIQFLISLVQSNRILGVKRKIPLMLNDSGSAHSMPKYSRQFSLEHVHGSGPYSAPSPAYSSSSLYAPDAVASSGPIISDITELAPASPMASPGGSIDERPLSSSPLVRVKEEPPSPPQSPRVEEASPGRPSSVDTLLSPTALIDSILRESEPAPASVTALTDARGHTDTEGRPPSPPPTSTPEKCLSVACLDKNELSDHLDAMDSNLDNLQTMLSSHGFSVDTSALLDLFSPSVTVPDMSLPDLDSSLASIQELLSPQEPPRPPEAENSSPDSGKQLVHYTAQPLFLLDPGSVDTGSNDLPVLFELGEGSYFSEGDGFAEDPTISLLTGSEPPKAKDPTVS
How it was run: as §1

SPIC = target: T2, SPIC (Homo sapiens, UniProt Q8N5J4 1-248); conditions: protein: recombinant; tags: N-terminal GST; dsDNA, one strand shown
T2 sequence: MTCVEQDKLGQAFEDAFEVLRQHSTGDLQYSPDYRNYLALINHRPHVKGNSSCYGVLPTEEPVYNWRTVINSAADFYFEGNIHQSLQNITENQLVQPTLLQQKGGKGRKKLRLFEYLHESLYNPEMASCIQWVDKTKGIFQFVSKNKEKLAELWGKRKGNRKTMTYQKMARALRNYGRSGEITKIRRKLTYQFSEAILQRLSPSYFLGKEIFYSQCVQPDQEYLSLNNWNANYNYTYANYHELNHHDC
How it was run: as §1

ELF4 = ELF4 (Homo sapiens, UniProt Q99607 1-663); conditions: protein: recombinant; tags: N-terminal GST; dsDNA, one strand shown
Chain of ELF4 (Q99607 whole entry): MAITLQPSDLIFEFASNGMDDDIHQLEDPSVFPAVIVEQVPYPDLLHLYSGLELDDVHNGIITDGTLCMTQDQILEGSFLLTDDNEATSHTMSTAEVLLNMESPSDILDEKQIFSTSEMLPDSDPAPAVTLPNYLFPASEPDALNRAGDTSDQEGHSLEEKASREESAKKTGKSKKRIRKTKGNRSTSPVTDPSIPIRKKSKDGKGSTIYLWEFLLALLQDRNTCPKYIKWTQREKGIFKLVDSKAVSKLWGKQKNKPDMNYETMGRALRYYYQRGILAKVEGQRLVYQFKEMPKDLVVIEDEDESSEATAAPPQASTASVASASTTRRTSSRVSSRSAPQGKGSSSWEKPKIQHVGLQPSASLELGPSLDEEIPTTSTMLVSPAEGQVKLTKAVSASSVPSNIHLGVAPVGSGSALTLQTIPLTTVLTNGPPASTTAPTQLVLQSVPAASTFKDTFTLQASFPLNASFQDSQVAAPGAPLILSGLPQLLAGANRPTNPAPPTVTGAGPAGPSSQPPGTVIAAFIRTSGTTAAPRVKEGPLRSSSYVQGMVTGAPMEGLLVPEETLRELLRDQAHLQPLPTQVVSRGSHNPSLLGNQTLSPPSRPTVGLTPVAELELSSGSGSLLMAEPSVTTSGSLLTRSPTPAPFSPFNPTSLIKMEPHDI
How it was run: as §1

ELK4 = target: T3, ELK4 (Homo sapiens, UniProt P28324-2 1-405); conditions: protein: recombinant; tags: N-terminal GST; dsDNA, one strand shown
T3 sequence: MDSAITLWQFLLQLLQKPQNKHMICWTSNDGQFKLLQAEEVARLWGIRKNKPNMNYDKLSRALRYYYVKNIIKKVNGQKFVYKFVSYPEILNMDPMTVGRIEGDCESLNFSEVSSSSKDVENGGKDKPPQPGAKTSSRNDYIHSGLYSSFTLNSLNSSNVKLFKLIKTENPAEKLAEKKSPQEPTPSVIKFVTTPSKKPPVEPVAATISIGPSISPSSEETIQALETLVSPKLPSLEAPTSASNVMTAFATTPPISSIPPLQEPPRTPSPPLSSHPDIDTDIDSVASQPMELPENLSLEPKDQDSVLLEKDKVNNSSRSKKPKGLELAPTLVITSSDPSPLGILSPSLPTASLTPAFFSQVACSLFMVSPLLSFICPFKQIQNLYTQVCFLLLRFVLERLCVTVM
How it was run: as §1

ETV2 = target: T4, ETV2 (Homo sapiens, UniProt O00321 1-342); conditions: protein: recombinant; tags: N-terminal GST; dsDNA, one strand shown
T4 sequence: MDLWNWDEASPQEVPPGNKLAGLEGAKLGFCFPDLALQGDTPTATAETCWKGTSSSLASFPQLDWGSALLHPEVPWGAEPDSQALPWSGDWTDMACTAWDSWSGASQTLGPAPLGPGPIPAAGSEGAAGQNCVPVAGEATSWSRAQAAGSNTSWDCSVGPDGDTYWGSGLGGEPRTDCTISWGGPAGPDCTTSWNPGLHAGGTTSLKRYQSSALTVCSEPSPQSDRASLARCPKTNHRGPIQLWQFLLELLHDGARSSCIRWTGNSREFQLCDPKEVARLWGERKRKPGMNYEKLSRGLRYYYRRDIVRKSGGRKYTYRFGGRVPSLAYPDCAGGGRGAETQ
How it was run: as §1

ELF3 = target: T5, ELF3 (Homo sapiens, UniProt P78545 1-371); conditions: protein: recombinant; tags: N-terminal GST; dsDNA, one strand shown
T5 sequence: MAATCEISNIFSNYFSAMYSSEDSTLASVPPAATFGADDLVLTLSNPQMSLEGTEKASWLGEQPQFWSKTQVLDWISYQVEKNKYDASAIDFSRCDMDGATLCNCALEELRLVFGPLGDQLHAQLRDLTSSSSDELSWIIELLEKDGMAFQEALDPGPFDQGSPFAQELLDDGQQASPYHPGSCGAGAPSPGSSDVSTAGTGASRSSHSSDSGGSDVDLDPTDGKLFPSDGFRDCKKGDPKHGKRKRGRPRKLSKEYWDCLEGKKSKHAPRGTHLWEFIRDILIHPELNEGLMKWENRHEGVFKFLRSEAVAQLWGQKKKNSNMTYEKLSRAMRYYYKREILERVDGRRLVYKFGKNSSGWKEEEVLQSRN
How it was run: as §1

CRX = CRX (Homo sapiens, UniProt O43186 1-299); conditions: protein: recombinant; tags: N-terminal GST; dsDNA, one strand shown
Chain of CRX (O43186 whole entry): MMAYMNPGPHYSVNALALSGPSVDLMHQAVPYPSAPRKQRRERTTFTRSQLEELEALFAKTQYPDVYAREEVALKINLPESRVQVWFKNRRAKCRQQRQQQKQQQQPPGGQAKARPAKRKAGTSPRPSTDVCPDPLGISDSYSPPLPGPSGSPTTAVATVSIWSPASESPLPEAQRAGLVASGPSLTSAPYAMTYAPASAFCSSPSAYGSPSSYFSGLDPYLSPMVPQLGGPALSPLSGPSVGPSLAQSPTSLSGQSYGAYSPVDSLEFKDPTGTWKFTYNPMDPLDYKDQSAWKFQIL
How it was run: as §1

ETV1 = ETV1 (Homo sapiens, UniProt P50549 1-477); conditions: protein: recombinant; tags: N-terminal GST; dsDNA, one strand shown
Chain of ETV1 (P50549 whole entry): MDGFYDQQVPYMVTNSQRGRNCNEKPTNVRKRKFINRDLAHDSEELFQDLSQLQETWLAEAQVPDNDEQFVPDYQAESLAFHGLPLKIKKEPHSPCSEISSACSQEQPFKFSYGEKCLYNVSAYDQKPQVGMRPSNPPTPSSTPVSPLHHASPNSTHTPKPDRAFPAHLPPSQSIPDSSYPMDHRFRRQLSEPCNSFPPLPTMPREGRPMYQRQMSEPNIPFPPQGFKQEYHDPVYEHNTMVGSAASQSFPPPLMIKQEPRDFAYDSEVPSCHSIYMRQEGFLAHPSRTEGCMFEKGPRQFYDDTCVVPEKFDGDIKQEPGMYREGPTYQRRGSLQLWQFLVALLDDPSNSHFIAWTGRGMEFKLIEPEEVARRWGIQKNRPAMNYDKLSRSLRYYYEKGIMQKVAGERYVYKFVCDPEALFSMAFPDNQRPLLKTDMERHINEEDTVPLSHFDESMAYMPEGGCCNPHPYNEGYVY
How it was run: as §1

For ATGCTC, the binding signal (FEV) was 1.39 fold enrichment (6-mer frequency, TF over GST control), the binding signal (ETV5) was 1.41 fold enrichment (6-mer frequency, TF over GST control) and the binding signal (HSF1) was 1.43 fold enrichment (6-mer frequency, TF over GST control). The binding signal (SPIC) was 1.47 fold enrichment (6-mer frequency, TF over GST control), the binding signal (ELF4) was 1.46 fold enrichment (6-mer frequency, TF over GST control) and the binding signal (ELK4) was 1.32 fold enrichment (6-mer frequency, TF over GST control). For the same sequence, the binding signal (ETV2) was 1.37 fold enrichment (6-mer frequency, TF over GST control), the binding signal (ELF3) was 1.47 fold enrichment (6-mer frequency, TF over GST control) and the binding signal (CRX) was 1.38 fold enrichment (6-mer frequency, TF over GST control). For the same sequence, the binding signal (ETV1) was 1.42 fold enrichment (6-mer frequency, TF over GST control).
